The results in this text go back to the supplement of paper PMC9801561.

Assay [1] deals with Escherichia coli Nissle 1917. Nature of the assay: area under OmniLog respiration curve over 48 h (OmniLog units x h); higher = more growth / nutrient utilisation; extreme values may be limits of the assay. The settings on record: incubation: 48 h, 37 °C.
In assay [2] the test system is Escherichia coli Nissle 1917. Nature of the assay: DuctApe activity index of respiration/growth curve (0 no growth to 9 maximum) (index 0-9); higher = more growth / nutrient utilisation, active = 3 or more; extreme values may be limits of the assay. The settings on record: incubation: 48 h, 37 °C.
The mark [3] stands for this setting: nutrient role: C-Source, carbohydrate.
The mark [4] stands for this setting: nutrient role: sole nitrogen source (pyruvate carbon).
Where [5] appears, read: nutrient role: C-Source, amino acid.
The mark [6] stands for this setting: nutrient role: C-Source, carboxylic acid.
Where [7] appears, read: nutrient role: sole sulfur source (pyruvate carbon).
[8] abbreviates: nutrient role: sole phosphorus source (pyruvate carbon).

± gives the standard deviation of the averaged measurements.
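Wherever DuctApe activity index of respiration/growth curve (0 no growth to 9 maximum) is given: biolog PM4 phosphorus and sulfur plates, tetrazolium violet dye reduction read in the OmniLog every 15 min, kinetic curves scored by DuctApe, each plate run in triplicate.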

As for `CC(=O)N[C@H]1C(O)O[C@H](CO)[C@H](O)[C@@H]1O` (stereo partly drawn) [N-Acetyl-D-Galactosamine], the “area under OmniLog respiration curve” value in assay [1] (setting [3]) turned out to be 8120 ± 580; in assay [1] (setting [4]) it was 992 ± 1000. In addition, the figures for the DuctApe activity index in assay [2] (setting [3]) and in assay [2] (setting [4]) were 8 (active) and 2.33 (inactive), respectively.

Turning to `CC(C)C[C@H](N)C(=O)O` [L-Leucine], the figures for the “area under OmniLog respiration curve” value in assay [1] (setting [5]) and in assay [1] (setting [4]) were 15.5 ± 9.5 and 804 ± 870, respectively. Also, the DuctApe activity index is 0 (inactive) in assay [2] (setting [5]) and 1.33 (inactive) in assay [2] (setting [4]).

For `N=C(N)NCCC[C@H](N)C(=O)O` [L-Arginine], the “area under OmniLog respiration curve” value in assay [1] (setting [5]) was 4.72; in assay [1] (setting [4]), 7500 ± 1400. Besides, the values for the DuctApe activity index in assay [2] (setting [5]) and in assay [2] (setting [4]) were 0 (inactive) and 8 (active), respectively.

Consider `NCCCC(=O)O` [g-Amino-N-Butyric acid], for which the results for the “area under OmniLog respiration curve” value in assay [1] (setting [6]) and in assay [1] (setting [4]) were 4.72 and 2000 ± 1100, respectively. For the same compound, the DuctApe activity index in assay [2] (setting [6]) is 0 (inactive); in assay [2] (setting [4]), 4 (active).

For the compound `C[C@@H](N)C(=O)O` [D-Alanine], the figures for the “area under OmniLog respiration curve” value in assay [1] (setting [5]) and in assay [1] (setting [4]) were 7620 ± 460 and 6690 ± 1200, respectively. Besides, the figures for the DuctApe activity index in assay [2] (setting [5]) and in assay [2] (setting [4]) were 8 (active) and 7.33 (active), respectively.

Turning to `CC[C@H](C)[C@H](N)C(=O)O` [L-Isoleucine], the “area under OmniLog respiration curve” value in assay [1] (setting [5]) is 11.5 ± 6.6; in assay [1] (setting [4]) it was 64.6 ± 81. Besides, the DuctApe activity index was 0 (inactive) in assay [2] (setting [5]) and 1 (inactive) in assay [2] (setting [4]).

In the case of `N[C@@H](CO)C(=O)O` [L-Serine], the entries for the “area under OmniLog respiration curve” value in assay [1] (setting [5]) and in assay [1] (setting [4]) were 8500 ± 700 and 7360 ± 1300, respectively. In addition, the DuctApe activity index was 8.67 (active) in assay [2] (setting [5]) and 8 (active) in assay [2] (setting [4]).

On to `CSCC[C@H](N)C(=O)O` [L-Methionine], for which the “area under OmniLog respiration curve” value in assay [1] (setting [5]) amounted to 33.3 ± 28; in assay [1] (setting [4]), 4200 ± 940; in assay [1] (setting [7]), 6300 ± 150. Moreover, the DuctApe activity index is 0 (inactive) in assay [2] (setting [5]), 6 (active) in assay [2] (setting [4]) and 7 (active) in assay [2] (setting [7]).

With `CC(=O)N[C@@H](CCC(=O)O)C(=O)O` [N-Acetyl-L-Glutamic acid], the “area under OmniLog respiration curve” value in assay [1] (setting [5]) and in assay [1] (setting [4]) was 4.72 each time. The DuctApe activity index in assay [2] (setting [5]) and in assay [2] (setting [4]) was 0 (inactive) each time.

As for `C[C@H](O)C(=O)O` [L-Lactic acid], the “area under OmniLog respiration curve” value in assay [1] (setting [6]) worked out at 7880 ± 510. For the same compound, the DuctApe activity index in assay [2] (setting [6]) is 8 (active).

As for `OC[C@H]1O[C@@](CO)(O[C@H]2O[C@H](CO)[C@@H](O)[C@H](O)[C@H]2O)[C@@H](O[C@H]2O[C@H](CO)[C@@H](O)[C@H](O)[C@H]2O)[C@@H]1O` [D-Melezitose], the “area under OmniLog respiration curve” value in assay [1] (setting [3]) was 106 ± 150. Further, the DuctApe activity index in assay [2] (setting [3]) is 1 (inactive).

`C[C@@H]1OC(O)[C@H](O)[C@H](O)[C@H]1O` (stereo partly drawn) [L-Rhamnose]: in assay [1] (setting [3]), the “area under OmniLog respiration curve” value is 6960 ± 610. In addition, the DuctApe activity index in assay [2] (setting [3]) is 7.33 (active).

For `NCC(=O)N[C@@H](CCC(N)=O)C(=O)O`, in assay [1] (setting [4]), the “area under OmniLog respiration curve” value amounted to 8900 ± 1400. In addition, the DuctApe activity index in assay [2] (setting [4]) is 8.67 (active).

With `O=c1ccn(C2OC(COP(=O)(O)O)C(O)C2O)c(=O)[nH]1` (stereo unspecified) [Uridine 5`-Monophosphate], the “area under OmniLog respiration curve” value in assay [1] (setting [8]) was 8960 ± 820. Besides, the DuctApe activity index in assay [2] (setting [8]) is 8.67 (active).

In the case of `OC[C@H]1O[C@@H](O[C@@H]2[C@@H](CO)OC(O)(CO)[C@H]2O)[C@H](O)[C@@H](O)[C@H]1O` (mixture of isomers) [Lactulose], in assay [1] (setting [3]), the “area under OmniLog respiration curve” value turned out to be 8170 ± 840. Moreover, the DuctApe activity index in assay [2] (setting [3]) was 8 (active).

In the case of `Oc1nc(O)c2nc(O)[nH]c2n1` [Uric acid], in assay [1] (setting [4]), the “area under OmniLog respiration curve” value was determined as 986 ± 490. Also, in assay [2] (setting [4]), the DuctApe activity index was 2.33 (inactive).

With `NCCOP(=O)(O)O` [O-Phosphoryl-Ethanolamine], the “area under OmniLog respiration curve” value in assay [1] (setting [8]) was 8740 ± 290. For the same compound, the DuctApe activity index in assay [2] (setting [8]) was 8.67 (active).

Turning to `NC(Cc1ccc(OP(=O)(O)O)cc1)C(=O)O` (stereo in doubt) [O-Phospho-D-Tyrosine], the “area under OmniLog respiration curve” value in assay [1] (setting [8]) turned out to be 9640 ± 360. Also, the DuctApe activity index in assay [2] (setting [8]) is 9 (active).

Take `C[C@H](O)[C@@H](N)C(=O)O` [D-Threonine]: the “area under OmniLog respiration curve” value in assay [1] (setting [5]) came out at 291 ± 470. For the same compound, the DuctApe activity index in assay [2] (setting [5]) is 0.667 (inactive).

For `NCCS(=O)O` [Hypotaurine], in assay [1] (setting [7]), the “area under OmniLog respiration curve” value turned out to be 7620 ± 90. Also, in assay [2] (setting [7]), the DuctApe activity index was 8 (active).

`COC(=O)C(C)=O` [Methylpyruvate]: in assay [1] (nutrient role: C-Source, ester), the “area under OmniLog respiration curve” value was determined as 8530 ± 550. The DuctApe activity index in assay [2] (nutrient role: C-Source, ester) is 8.33 (active).

Take `O=C(O)CC[C@@H](C(=O)O)N1C(=O)c2ccccc2C1=O` [N-Phthaloyl-L-Glutamic acid]: in assay [1] (setting [4]), the “area under OmniLog respiration curve” value turned out to be 4540 ± 1100. The DuctApe activity index in assay [2] (setting [4]) was 6 (active).

As to `O=C(O)[C@H]1OC(O)[C@H](O)[C@@H](O)[C@H]1O` (stereo partly drawn) [D-Galacturonic acid], in assay [1] (setting [6]), the “area under OmniLog respiration curve” value stood at 10200 ± 880. Also, the DuctApe activity index in assay [2] (setting [6]) is 9 (active).

Consider `OC[C@H]1O[C@H](OC[C@H]2O[C@H](O[C@]3(CO)O[C@H](CO)[C@@H](O)[C@@H]3O)[C@H](O)[C@@H](O)[C@@H]2O)[C@H](O)[C@@H](O)[C@H]1O` [D-Raffinose], for which, in assay [1] (setting [3]), the “area under OmniLog respiration curve” value turned out to be 6090 ± 450. For the same compound, in assay [2] (setting [3]), the DuctApe activity index was 7 (active).

On to `NC(=O)OP(=O)(O)O` [Carbamyl Phosphate], for which the “area under OmniLog respiration curve” value in assay [1] (setting [8]) stood at 9480 ± 480. Moreover, the DuctApe activity index in assay [2] (setting [8]) was 9 (active).

As to `NCCc1c[nH]cn1` [Histamine], in assay [1] (setting [4]), the “area under OmniLog respiration curve” value is 5.03 ± 0.54. The DuctApe activity index in assay [2] (setting [4]) was 0 (inactive).

As for `OC[C@H]1O[C@H](O[C@H]2[C@H](O)[C@@H](O)[C@H](O)O[C@@H]2CO)[C@H](O)[C@@H](O)[C@@H]1O` [Maltose], in assay [1] (setting [3]), the “area under OmniLog respiration curve” value came to 7970 ± 810. Also, the DuctApe activity index in assay [2] (setting [3]) was 7.67 (active).

For the compound `CCCCS(=O)(=O)O` [Butane Sulfonic acid], the “area under OmniLog respiration curve” value in assay [1] (setting [7]) came out at 7820 ± 190. Also, the DuctApe activity index in assay [2] (setting [7]) was 8 (active).

Consider `C=C(OP(=O)(O)O)C(=O)O` [Phosphoenol Pyruvate], for which, in assay [1] (setting [8]), the “area under OmniLog respiration curve” value was 9270 ± 480. For the same compound, the DuctApe activity index in assay [2] (setting [8]) is 9 (active).

For `NCC(=O)N[C@@H](CC(=O)O)C(=O)O`, the “area under OmniLog respiration curve” value in assay [1] (setting [5]) is 8800 ± 750. Besides, the DuctApe activity index in assay [2] (setting [5]) was 8.67 (active).

Take `O=P(O)(O)OP(=O)(O)O` [Pyrophosphate]: in assay [1] (setting [8]), the “area under OmniLog respiration curve” value was found to be 9320 ± 480. Besides, the DuctApe activity index in assay [2] (setting [8]) was 9 (active).

`C[C@H](N)C(=O)N[C@@H](CCC(N)=O)C(=O)O`: the “area under OmniLog respiration curve” value in assay [1] (setting [4]) is 8550 ± 1600. The DuctApe activity index in assay [2] (setting [4]) was 8 (active).

Turning to `Nc1ccc(S(=O)(=O)O)cc1` [p-Aminobenzene Sulfonic acid], the “area under OmniLog respiration curve” value in assay [1] (setting [7]) came out at 550 ± 470. The DuctApe activity index in assay [2] (setting [7]) was 0 (inactive).
